# Shown is part of a subset that was picked to be rich in the strongest signals.
# Experiments:
# Test in all cases: glycan array binding signal (z-score within array); higher = stronger binding
# Settings in all cases: glycan notation: IUPAC condensed, linker removed
# [1] = target: GlcNAc(b1-4)GlcNAc(b1-4)GlcNAc(b1-4)GlcNAc(b1-4)GlcNAc
# In short: (§1)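 Columns mapping to the same glycan were averaged after glycan names were converted to IUPAC-condensed notation. The data come from 3228 arrays in the Consortium for Functional Glycomics database, limited to those with an available protein sequence. Binding is reported as a within-array Z-score averaged across arrays of one protein sequence and across linkers.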
# [2] = target: GlcNAc(b1-6)Gal(b1-4)GlcNAc
# In short: as §1
# [3] = target: Man(a1-2)Man(a1-3)[Man(a1-6)]Man(a1-6)[Man(a1-2)Man(a1-3)]Man(b1-4)GlcNAc(b1-4)GlcNAc
# In short: as §1
# [4] = target: Neu5Ac(a2-3)Gal(b1-3)GalNAc(b1-4)[Neu5Ac(a2-8)Neu5Ac(a2-3)]Gal(b1-4)Glc
# In short: as §1
# [5] = target: Neu5Ac(a2-3)Gal(b1-3)GlcNAc(b1-2)Man(a1-3)[Neu5Ac(a2-3)Gal(b1-3)GlcNAc(b1-2)Man(a1-6)]Man(b1-4)GlcNAc(b1-4)GlcNAc
# In short: as §1
# [6] = target: Neu5Ac(a2-3)Gal(b1-4)GlcNAc(b1-2)Man(a1-3)[Neu5Ac(a2-3)Gal(b1-4)GlcNAc(b1-2)Man(a1-6)]Man(b1-4)GlcNAc(b1-4)GlcNAc
# In short: as §1
# [7] = target: Neu5Ac(a2-3)Gal(b1-4)GlcNAc(b1-3)Gal(b1-4)[Fuc(a1-3)]GlcNAc
# In short: as §1
# [8] = target: Neu5Ac(a2-3)Gal(b1-4)[Fuc(a1-3)]GlcNAc
# In short: as §1
# [9] = target: Neu5Ac(a2-3)Gal(b1-4)[Fuc(a1-3)]GlcNAc(b1-3)Gal
# In short: as §1
# [10] = target: Neu5Ac(a2-6)Gal(b1-4)GlcNAc(b1-2)Man(a1-3)[Neu5Ac(a2-6)Gal(b1-4)GlcNAc(b1-2)Man(a1-6)]Man(b1-4)GlcNAc(b1-4)[Fuc(a1-6)]GlcNAc
# In short: as §1
# [11] = target: Neu5Ac(a2-6)Gal(b1-4)GlcNAc(b1-2)[Neu5Ac(a2-6)Gal(b1-4)GlcNAc(b1-4)]Man(a1-3)[GlcNAc(b1-4)][Neu5Ac(a2-6)Gal(b1-4)GlcNAc(b1-4)Man(a1-6)]Man(b1-4)GlcNAc(b1-4)GlcNAc
# In short: as §1
# [12] = target: Neu5Ac(a2-6)GlcNAc(b1-4)GlcNAc
# In short: as §1
# [13] = target: Neu5Ac(a2-8)Neu5Ac(a2-3)[GalNAc(b1-4)]Gal(b1-4)Glc
# In short: as §1
# [14] = target: Neu5Ac(a2-8)Neu5Gc(a2-3)Gal(b1-4)GlcNAc
# In short: as §1
# [15] = target: Neu5Ac9Ac(a2-6)Gal(b1-4)GlcNAc
# In short: as §1
# [16] = target: Neu5Gc(a2-3)Gal(b1-4)GlcNAc
# In short: as §1
# [17] = target: Neu5Gc(b2-6)Gal(b1-4)GlcNAc
# In short: as §1
binder,measurement,setting,value
"SAOUHSC 02783 (Staphylococcus aureus), Q5HD69 (protein) MIHSKKLTLGICLVLLIILIVGYVIMTKTNGRNAQIKDTFNQTLKLYPTKNLDDFYDKEGFRDQEFKKGDKGTWIVNSEMVIEPKGKDMETRGMVLYINRNTRTTKGYYFISEMTDDSNGRPKDDEKRYPVKMEHNKIIPTKPLPNDKLKKEIENFKFFVQYGNFKDINDYKDGDISYNPNVPSYSAKYQLNNDDYNVQQLRKRYDIPTKQAPKLLLKGDGDLKGSSVGSRSLEFTFVENKEENIYFTDSVQYTPSEDTRYESN",glycan array binding signal (z-score),[1],-0.476
same,glycan array binding signal (z-score),[2],0.133
same,glycan array binding signal (z-score),[3],0.494
same,glycan array binding signal (z-score),[4],-0.869
same,glycan array binding signal (z-score),[5],6.23
same,glycan array binding signal (z-score),[6],0.306
same,glycan array binding signal (z-score),[7],-0.998
same,glycan array binding signal (z-score),[8],-1.44
same,glycan array binding signal (z-score),[9],-0.162
same,glycan array binding signal (z-score),[10],2.81
same,glycan array binding signal (z-score),[11],0.093
same,glycan array binding signal (z-score),[12],1.36
same,glycan array binding signal (z-score),[13],-0.759
same,glycan array binding signal (z-score),[14],-1.02
same,glycan array binding signal (z-score),[15],1.65
same,glycan array binding signal (z-score),[16],3.09
same,glycan array binding signal (z-score),[17],-0.76
